Data on 40 compounds can be found in PubChem BioAssay (NCI).

Compounds without any hit were thinned out: in the full panel of roughly 83,000, 20% have a hit.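 Each cell line was grown in a 96-well plate and treated with one concentration of compound for 48 hours. Values below 10 were considered active.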 The source made the active and inactive calls.

The assay relates to MDA-MB-468 breast. Description: NCI-60 one-dose screen, 48 h (100 = growth as untreated, 0 = no growth, -100 = all killed). The settings on record: 10 µM unless noted.
For the compound `CCn1cc(Cc2cc(C(=O)Nc3cc4cc(OC)c(OC)cc4c(C)n3)ccc2Cl)cn1`, the growth is 35.5% (inactive). Regarding `COc1ccc(/C(=N/O)c2cc(OC)c(OC)c(OC)c2)c(OC)c1N`, the growth was 27.8% (inactive). In the case of `Fc1ccc(CNc2c3ccccc3nc3ccccc23)cc1F` it was -10.7% (active); in that of `C=C1C(=O)O[C@H]2[C@H]1CC/C(COC(=O)/C=C\C(=O)NCc1ccc(Cn3c(=O)sn(CCCC)c3=O)cc1)=C\CC[C@@]1(C)O[C@@H]21`, -70.9% (active).

Take `COc1ccc(Cc2nc(C#N)c(N3CCN(c4ccc(F)cc4)CC3)o2)cc1`: the growth was 78% (inactive). For the compound `O=C1Nc2ccc(F)cc2/C1=C/c1nc(-c2ccc(F)cc2)n2ccccc12`, the growth is 113% (inactive).

Consider `Cc1ccc2nc3c(cc2c1)CSc1nnc(-c2ccc[nH]c2=S)n1N3`, for which the growth was 111% (inactive). To `COc1cc(/C=C\C(C)=N\Nc2ccccc2)ccc1O` belongs 49% (inactive); to `O=C(O)CCCCNC(=O)c1ccccc1`, 97.7% (inactive).

Regarding `O=C(NCCCNc1cc(-c2cn(-c3ccccc3)nc2-c2cccc(O)c2)ccn1)c1cccc(O)c1`, the growth was 29.3% (inactive). Turning to `Cc1ccc(-c2cc3nc(C(Cl)Cl)nc(-c4ccco4)n3n2)cc1`, the growth is -41.3% (active). On to `CC(C)[C@]12O[C@H]1[C@@H]1O[C@]13[C@]1(O[C@H]1C[C@H]1C4=C(CC[C@@]13C)C(=O)OC4)[C@@H]2OC(=O)CN(C)C`, for which the growth is -55.2% (active). As to `COc1ccc(NC2=C(Cl)C(=O)C(C)=C(C)C2=O)cc1`, the growth was -38.4% (active). To `COc1ccccc1Nc1cc(O)c2c(=O)cc(-c3ccccc3)oc2c1` belongs -1.72% (active); to `O=C1CC(C(F)(F)F)=NN1C(=O)c1nn(-c2ccc(Cl)cc2)cc1O`, 116% (inactive); to `C=C(C)COC(=O)c1ccccc1C(=O)OCC1(C)CO1` (stereo not given), 108% (inactive). Consider `COC(=O)c1ccc(C(=O)Nc2ccccc2N)cc1`, for which the growth was 44% (inactive). For the compound `CC1CCC(n2cnc3c(Cl)ncnc32)O1` (stereo not given), the growth is 96.3% (inactive).

With `CC(=O)N1N=C(c2ccc(C(F)(F)F)cc2)CC1c1ccc2c(c1)OCO2` (stereo not given), the growth is 93.8% (inactive). As to `CCNC(=S)n1nc(SC)c(C(=O)OCC)c1N`, the growth was 114% (inactive). Consider `O=C(CCOCCNC(=O)COc1ccc2c(c1)OCC(c1ccc(F)cc1)C2=O)NCCCC(O)(P(=O)(O)O)P(=O)(O)O` (stereo not given), for which the growth was 106% (inactive). In the case of `Nc1ccc(-c2ccc(-c3ccccc3N)c3[nH]c4ccccc4c23)cc1` it was -5.32% (active). For `CSc1nc(NCCN2CCOCC2)c(C#N)c(-c2cccc([N+](=O)[O-])c2)n1`, the growth is 113% (inactive). For `Clc1ccc(-c2nc3ccccc3s2)cc1Cl`, the growth was 110% (inactive). In the case of `O=C(CSc1nccc(Nc2ccc(S(=O)(=O)Nc3nccs3)cc2)n1)c1ccc(F)cc1` it was 98.6% (inactive). For the compound `CCOC(=O)C1=C(CCl)NC(=O)NC1c1ccc2c(c1)OCO2` (stereo not given), the growth is -1.1% (active). For `CCOC(=O)C1=C(C)n2nc(CC#N)c(C#N)c2NC1c1ccc(Cl)cc1` (stereo not given), the growth was 117% (inactive). On to `Cc1ccc(OCCOCCOCCOCCOc2ccc(C)n(O)c2=S)c(=S)n1O`, for which the growth is -13.8% (active). For `O=C1/C(=C/c2ccccc2)CN(CCC(=O)N2C/C(=C\c3ccccc3)C(=O)/C(=C/c3ccccc3)C2)C/C1=C\c1ccccc1`, the growth was 66.9% (inactive). For the compound `Cc1ccc2c(c1)sc(-c1ccc(N(C)C)cc1)[n+]2C`, the growth is -11.3% (active). In the case of `NC1=NN=C(N)C1=Cc1cc2ccccc2n2nnnc12` it was 94.8% (inactive); in that of `C=C(C)[C@@H]1CCC[C@]2(C(=O)OC)CC[C@]3(C)[C@@H](CC[C@@H]4[C@@]5(C)CCCNC(C)(C)[C@@H]5CC[C@]43C)[C@@H]12`, 65.3% (inactive). Consider `c1ccc2nc(N3CCOCC3)c(N3CCCCC3)nc2c1`, for which the growth is 94% (inactive).

As to `COC(C(=O)[C@@H](O)[C@@H](C)O)[C@@H]1Cc2cc3cc(O[C@H]4C[C@@H](O[C@H]5C[C@@H](O)[C@H](O)C(C)O5)[C@H](O)C(C)O4)cc(O)c3c(O)c2C(=O)[C@H]1O[C@H]1C[C@@H](O[C@H]2C[C@@H](O[C@H]3C[C@@H](OC)[C@H](O)C(C)O3)[C@@H](O)C(C)O2)[C@H](O)C(C)O1` (stereo not given in full), the growth is 59.3% (inactive). Regarding `CCN1C(=O)N(CC)C2C1NN=c1s/c(=C\c3cccnc3)c(=O)n12` (stereo not given), the growth was 23.3% (inactive).

For `COc1ncc(-c2ccc3ncnc(Nc4cccc(Cl)c4)c3c2)cc1N(S(C)(=O)=O)S(C)(=O)=O`, the growth was -3.15% (active). As for `COc1ccc(/C=N/NC(=O)Cn2c(-c3ccc(S(C)(=O)=O)cc3)nc3cc(Cl)ccc32)cc1`, the growth is -18.5% (active). As to `Nc1cc(C(=O)O)cc(-n2c(O)c(C=C3N=c4ccccc4=N3)sc2=S)c1`, the growth is 105% (inactive). For `Cc1ccc2nc(NC(=O)CSc3nc(-c4ccccc4)c(C#N)c(=O)n3Cc3ccccc3)sc2c1`, the growth was 102% (inactive).

Take `O=C1CNCCN1`: the growth was 106% (inactive).
